For 48 compounds, inhibition results are on record in ChEMBL document CHEMBL3433997, “St. Jude Leishmania screening dataset” (2016).

Holding throughout (type): functional
In experiment [1] the target is Solute carrier family 2, facilitated glucose transporter member 1 (Homo sapiens) (UniProt P11166). Nature of the experiment: ST_JUDE_LEISH: Cytotoxicity at 2uM final concentration against transgenic Leishmania Mexicana promastigotes LmGLUT1 that are glucose transport deficient and complemented with the human glucose transporter GLUT1. Activity is measured by DNA content using SYBR green in vitro.
Solute carrier family 2, facilitated glucose transporter member 1 (Homo sapiens), sequence (P11166 whole entry): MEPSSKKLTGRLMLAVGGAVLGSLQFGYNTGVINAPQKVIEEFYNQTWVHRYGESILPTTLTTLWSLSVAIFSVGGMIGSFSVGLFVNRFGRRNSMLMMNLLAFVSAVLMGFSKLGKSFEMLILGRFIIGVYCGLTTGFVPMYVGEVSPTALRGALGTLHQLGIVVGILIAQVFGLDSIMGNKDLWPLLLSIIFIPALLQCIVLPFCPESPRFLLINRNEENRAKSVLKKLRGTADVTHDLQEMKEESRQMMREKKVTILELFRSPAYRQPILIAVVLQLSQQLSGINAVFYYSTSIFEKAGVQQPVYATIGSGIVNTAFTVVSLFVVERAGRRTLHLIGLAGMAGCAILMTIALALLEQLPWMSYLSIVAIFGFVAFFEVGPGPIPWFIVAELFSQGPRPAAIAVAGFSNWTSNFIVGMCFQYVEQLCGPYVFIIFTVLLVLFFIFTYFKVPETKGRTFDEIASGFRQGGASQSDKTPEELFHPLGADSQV

For experiment [2], the target named is Hexose transporter 1 (Plasmodium falciparum) (UniProt O97467). The experiment can be described thus: ST_JUDE_LEISH: Cytotoxicity at 2uM final concentration against transgenic Leishmania Mexicana promastigotes LmPfHT that are glucose transport deficient and complemented with the Plasmodium falciparum hexose transporter. Activity is measured by DNA content using SYBR green in vitro.

Experiment [3] addresses Glucose transporter (Leishmania mexicana) (UniProt O61059). The experiment can be described thus: ST_JUDE_LEISH: Cytotoxicity at 2uM final concentration against transgenic Leishmania Mexicana promastigotes LmGT2 that are glucose transport deficient and complemented with the L. Mexicana glucose transporter 2. Activity is measured by DNA content using SYBR green in vitro.

One may read the inhibition as the change of the read-out against control, counted positive when it falls. `CCN(CC)CCN1C(=O)c2oc3ccc(F)cc3c(=O)c2C1c1cccc(Cl)c1` (centres undefined): the inhibition is -2.07% in experiment [1], 2.22% in experiment [2] and 4.25% in experiment [3].

For `c1ccc2nc(NCCCCCCCCNc3ccc4ccccc4n3)ccc2c1`, the inhibition in experiment [1] was determined as 5.37%; in experiment [2] it was 3.68%; in experiment [3], 4.58%.

With `COC(=O)CC[C@H](NC(=O)[C@H](C)NC(=O)OC(C)(C)C)C(=O)OC`, the inhibition in experiment [1] came out at 4.67%; in experiment [2] it was 0.48%; in experiment [3], 0.89%.

With `Nc1nc(N)c2c3c(cnc2n1)CCCC3`, the inhibition amounted to 9.74% in experiment [1], 9.11% in experiment [2] and 10.8% in experiment [3].

Take `Cc1ccc2[nH]c(NC#N)nc2c1`: the inhibition in experiment [1] came out at 0.53%; in experiment [2], 0.67%; in experiment [3], 0.78%.

Regarding `O=C(Nc1ccc(S(=O)(=O)N2CCCCCC2)cc1)c1cc(-c2ccccc2O)n[nH]1`, the values for the inhibition in experiment [1], in experiment [2] and in experiment [3] were 9.89%, 8.12% and 8.68%, respectively.

For the compound `COc1cc2nc(N3CCC(CNC(=O)c4ccc(-c5ccc(C(=O)N(C)C)cc5OCCN(C)C)cc4)CC3)nc(N)c2cc1OC`, the figures for the inhibition in experiment [1], in experiment [2] and in experiment [3] were 0.34%, 0.98% and 0.37%, respectively.

Take `CCN(CC)CCCNc1nccc(N(C)c2ccc(NC(=O)Nc3cc(C(F)(F)F)ccc3F)cc2)n1`: the results for the inhibition in experiment [1], in experiment [2] and in experiment [3] were 11.7%, 9.93% and 11.9%, respectively.

As to `Cc1c(C(=O)Nc2cc(Sc3ccc(F)cc3)cc([N+](=O)[O-])c2)sc2ncn(Cc3cccc(F)c3)c(=O)c12`, the inhibition in experiment [1] is 3.77%; in experiment [2], -2.45%; in experiment [3] it was 7.11%.

In the case of `O=C(Nc1ccc(-c2cccc(-c3nc4cc(C(F)(F)F)ccc4[nH]3)c2)cc1)Nc1ccc(Cl)c(Cl)c1`, the results for the inhibition in experiment [1], in experiment [2] and in experiment [3] were 10.9%, 7.67% and 13%, respectively.

In the case of `O=C(CSc1nccn1C1CCCCC1)Nc1cc(C(F)(F)F)ccc1Cl`, the inhibition in experiment [1] came out at 8.56%; in experiment [2], 9.47%; in experiment [3], 7.3%.

In the case of `Cc1cccc2nc(-c3ccc(-c4cccc(CNCc5ccccc5)c4)cc3)[nH]c12`, the inhibition in experiment [1] was determined as 16.8%; in experiment [2], 9.57%; in experiment [3], 6.25%.

For the compound `CN(C)C(=O)CC(=O)NCc1c(Cl)cccc1Cl`, the inhibition came out at 0.42% in experiment [1], 4.4% in experiment [2] and 2% in experiment [3].

Turning to `Cc1ccc2c(=O)cc(CCc3cccc(F)c3F)n(CC(=O)N(Cc3ccc(-c4ccc(C(F)(F)F)cc4)cc3)C3CCN(C(C)C)CC3)c2n1`, the figures for the inhibition in experiment [1], in experiment [2] and in experiment [3] were -2.51%, -0.71% and -1.8%, respectively.

In the case of `OC1(c2ccc(Br)cc2)CCN(C2CCN(Cc3ccccc3)CC2)CC1`, the inhibition in experiment [1] was determined as 5.8%; in experiment [2] it was 6.01%; in experiment [3], 3.71%.

In the case of `CCOC(=O)c1cnc2c(OC)cc(OC)c(Cl)c2c1Nc1ccccc1`, the values for the inhibition in experiment [1], in experiment [2] and in experiment [3] were 5.44%, 4.89% and 6.19%, respectively.

For `CC(=O)N(C)C1CCN(Cc2ccc(-c3ccc(-c4nc5cc(F)ccc5[nH]4)s3)cc2)C1` (centres undefined), the inhibition in experiment [1] turned out to be 8.07%; in experiment [2], 5.96%; in experiment [3] it was 6.2%.

Regarding `COc1ccc2c(Nc3ccc(N4CCN(C)CC4)cc3)cc(C)nc2c1`, the inhibition in experiment [1] is 9.36%; in experiment [2] it was 6.21%; in experiment [3], 4.55%.

For the compound `O=C(Nc1ccc(-c2nc3cc4ccccc4cc3[nH]2)cc1)c1cccc(Br)c1`, the inhibition in experiment [1] was found to be 3.09%; in experiment [2] it was 1.07%; in experiment [3], 5.72%.

As to `CC(C)(C)c1ccc(-c2csc(NC(=O)CC(c3ccccc3)c3ccccc3)n2)cc1`, the figures for the inhibition in experiment [1], in experiment [2] and in experiment [3] were 1.4%, 1.95% and 2.07%, respectively.

With `O=C(Nc1cccc(-c2ccc(-c3nc4cc(F)ccc4[nH]3)cc2)c1)c1ccoc1`, the inhibition is 1.01% in experiment [1], 1.14% in experiment [2] and -0.42% in experiment [3].

As for `Cc1cc(N(C)C)nc(Nc2ccc(NC(=O)c3c(F)cccc3Cl)cc2)n1`, the inhibition was 7.36% in experiment [1], 7.84% in experiment [2] and -0.01% in experiment [3].

`COc1ccc(-c2cccc(NC(=O)c3ccc(Cl)cc3)c2)cc1CN1CCCN(C)CC1`: the inhibition in experiment [1] amounted to 7.89%; in experiment [2], 8.76%; in experiment [3] it was 7.23%.

For the compound `O=C(c1ccccc1[N+](=O)[O-])N(Cc1ccccc1)c1ccccn1`, the inhibition in experiment [1] was 4.59%; in experiment [2], 4.79%; in experiment [3], 6.57%.

Take `COc1ccc(CCNCCCCCCNCCc2cccc([N+](=O)[O-])c2)cc1OC`: the inhibition in experiment [1] is 0.45%; in experiment [2], 1.78%; in experiment [3], 3.28%.

Consider `OC(CNc1cccc(Cl)c1)Cn1c2ccc(Cl)cc2c2cc(Cl)ccc21` (centres undefined), for which the inhibition in experiment [1] came out at 3.75%; in experiment [2], 1.59%; in experiment [3] it was 2.34%.

In the case of `CCCNCc1ccc(-c2ccc(CN(C(=O)c3nn(-c4ccccc4)nc3C)C3CC3)cc2)nc1`, the inhibition is 0.19% in experiment [1], 0.58% in experiment [2] and 0.38% in experiment [3].

On to `FC(F)(F)c1ccc2[nH]c(-c3cccc(-c4ccc(CNCc5ccccc5)cc4)c3)nc2c1`, for which the inhibition in experiment [1] is -0.08%; in experiment [2], -1.13%; in experiment [3] it was -0.47%.

On to `C=CCOC(=O)N1CCC(CNCc2ccc(-c3cccc(-c4nc5cc(F)ccc5[nH]4)c3)cc2)C1` (centres undefined), for which the inhibition in experiment [1] is 1.77%; in experiment [2] it was 2.36%; in experiment [3], 3.88%.

In the case of `COc1ccc2c(N/N=C/c3ccccc3[N+](=O)[O-])ccnc2c1`, the values for the inhibition in experiment [1], in experiment [2] and in experiment [3] were 4.94%, -0.53% and 3.75%, respectively.

On to `Nc1c2c(nc3ccc(NC(=O)CCCCCc4ccccc4)cc13)CCCC2`, for which the inhibition in experiment [1] was found to be 7.95%; in experiment [2], 9.26%; in experiment [3], 10%.

For `CN1CCN(CC(=O)Nc2cccc(-c3ccc(-c4nc5cc(C(F)(F)F)ccc5[nH]4)cc3)c2)CC1`, the inhibition in experiment [1] came out at 0.96%; in experiment [2], 0.81%; in experiment [3], 1.35%.

Take `O=C(NCCCCN1CCN(c2nsc3ccccc23)CC1)c1ccccc1C(=O)NCCCCN1CCN(c2nsc3ccccc23)CC1`: the inhibition in experiment [1] is 2.17%; in experiment [2], -0.52%; in experiment [3], -0.08%.

On to `COc1cc(/C=C/C(=O)NCC(CCNc2cc(=O)c3ccccc3[nH]2)NCc2cc(Br)cc(Br)c2)cc(OC)c1` (centres undefined), for which the inhibition in experiment [1] is 2.85%; in experiment [2] it was 3.71%; in experiment [3], 2.37%.

As for `CN(C)CCCOc1ccc(CN2CC[C@H](NC(=O)c3ccc(Cl)c(Cl)c3)C2)cc1Cl`, the inhibition in experiment [1] was 13.3%; in experiment [2] it was 10.7%; in experiment [3], 8.69%.

As to `CN(C)Cc1ccc(-c2ccc(NC(=O)c3ccc4c(=O)n(Cc5ccccc5)cnc4c3)cc2)cc1`, the inhibition in experiment [1] was determined as 95.2%; in experiment [2], 94%; in experiment [3], 63.3%.

Turning to `N=C(N)Nc1ccc(Cc2ccc(NC(=N)N)cc2)cc1`, the inhibition in experiment [1] was -0.68%; in experiment [2], -0.57%; in experiment [3] it was 0.58%.

For `Cc1ccn2c(C(=O)N3CCN(c4cccc5c4nc(-c4ccoc4)n5Cc4ccccn4)CC3)c(C)nc2c1`, the inhibition in experiment [1] was 2.33%; in experiment [2] it was 1.01%; in experiment [3], -0.49%.

On to `Cc1cc(=NN=Cc2ccccc2Cl)c2cc(F)ccc2[nH]1`, for which the inhibition in experiment [1] is 3.99%; in experiment [2], 2.95%; in experiment [3], 2.23%.

Regarding `CCCCN(CCCC)Cc1cc(Nc2ccnc3cc(Cl)ccc23)ccc1O`, the inhibition amounted to 4.85% in experiment [1], 8.01% in experiment [2] and 4.18% in experiment [3].

In the case of `CSc1nc2nc(C)c(Cc3cccc(C(F)(F)F)c3)c(C)n2n1`, the inhibition in experiment [1] was 0.17%; in experiment [2] it was 0%; in experiment [3], -1.61%.

Take `O=C(O)CCCN1CCCC(=C(c2ccccc2)c2ccccc2)C1`: the inhibition in experiment [1] was 3.04%; in experiment [2], 3.64%; in experiment [3], 4.81%.

Regarding `Cc1c(Cl)cccc1S(=O)(=O)N1CCCCC(c2ccc(C(F)(F)F)cc2)=N1`, the inhibition was 0.39% in experiment [1], 3.08% in experiment [2] and -0.52% in experiment [3].

As for `CCCCCN1CCCC1CNS(=O)(=O)c1ccc(C(=O)Nc2ccc(C(F)(F)F)cc2)cc1` (centres undefined), the inhibition in experiment [1] amounted to 4.05%; in experiment [2] it was 3.41%; in experiment [3], 1.09%.

In the case of `Cc1cc(N)c2cc(NC(=O)/C=C/c3ccc([N+](=O)[O-])cc3)ccc2n1`, the inhibition was 3.11% in experiment [1], 1.19% in experiment [2] and 0.94% in experiment [3].

With `COc1ccc(CNCCCCCCNCCc2ccc(Cl)cc2)cc1OC`, the values for the inhibition in experiment [1], in experiment [2] and in experiment [3] were 1.25%, 1.81% and 3.24%, respectively.

Consider `CCCOc1ccc(-c2nonc2NC(=O)c2ccccc2OC)cc1OCCC`, for which the inhibition turned out to be 12% in experiment [1], 14.6% in experiment [2] and 10.7% in experiment [3].

Take `Cc1ccccc1C1CCN(c2ccc(C(=O)NC3CC3)cn2)CC1`: the figures for the inhibition in experiment [1], in experiment [2] and in experiment [3] were -0.44%, 1.26% and 0.57%, respectively.
